# In PubChem BioAssay:
# Tested on: not listed separately
# Experiment: compounds binding Alexa647 anti-His antibody – biochemical, small-molecule microarray, 635 nm fluorescence, artefact control for SMM control protein annotation, primary screen (AID 1128);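 note: score merges feature fluorescence with signal-to-noise for each printed compound spot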
# Settings: higher = more signal
row,SMILES,composite z-score
1,C=CCOC(=O)[C@H]1[C@@H]2C(=O)O[C@@H](c3ccccc3)[C@@H](c3ccccc3)N2[C@@H](c2ccc(OCCOC(=O)[C@@H]3C[C@@H]4C(=O)N[C@@H](CC(C)C)C(=O)N4[C@@H]3c3ccc(O)cc3)cc2)[C@]12C(=O)Nc1ccccc12,2.05
2,O=C(c1ccccc1)N1C(=O)[C@]2(COC(c3ccc(OCCCO)cc3)=N2)Cc2ccccc21,3.28
3,CCCc1cc2c(n1Cc1cc(F)cc(F)c1)C(C)C1CN(C(=O)c3ccccc3)C(C)(C(=O)OC)C21 (stereo not drawn),2.15
4,O=C(c1ccccc1)N1C(=O)[C@@]2(Cc3ccccc31)N=C(c1ccc(OCCCO)cc1)O[C@H]2c1ccccc1,1.39
5,CO[C@H]1O[C@H](CO)[C@@H](OC(=O)Nc2ccccc2)[C@H](OC(=O)Nc2ccccc2)[C@@H]1OC(=O)Nc1ccccc1,0.865
6,COc1ccc(CCNC(=O)[C@@]2(Sc3ccc(C)cc3)CC(=O)N(C3Cc4ccccc4C3)[C@@H]2c2ccc(CO)cc2I)cc1,1.13
7,CCCCCN1CC=CC23O[C@@H]4C=CCCOC(=O)C4[C@H]2C(=O)N(CCCCCO)[C@@H]3C1=O (stereo partly drawn),0.587
8,COc1cc2c(cc1OC)CN(C(=O)[C@H]1[C@@H]3C(=O)O[C@@H](c4ccccc4)[C@@H](c4ccccc4)N3[C@@H](c3ccc(O)cc3)[C@]13C(=O)Nc1ccc(C#CCCO)cc13)CC2,1.31
9,CN1C=C(C(=O)OCCS(C)(=O)=O)C(C(=O)OCCS(C)(=O)=O)=CC(c2ccc(CO)cc2)=CC1C1CC1 (stereo not drawn),-0.281
10,C=C[C@H](CO[Si](CC)(CC)CC)N(Cc1ccc(OC(C)=O)c(OC)c1)S(=O)(=O)c1ccc(Br)cc1,2.48
11,C[N+](C)(C)CCCCCCNC(=O)[C@@H]1C[C@@H]2C(=O)N[C@@H](Cc3ccccc3)C(=O)N2[C@@H]1c1cccc(OCCO)c1,2.18
12,NC(=O)[C@@H]1[C@H]2C(=O)O[C@H](c3ccccc3)[C@H](c3ccccc3)N2[C@H](c2ccc(O)cc2)[C@@]12C(=O)Nc1ccccc12,-0.393
13,C=C(CCCC)/C(=C/C[C@@H](OC(C)=O)c1ccc(OCCO)cc1)c1cnc2ccccc2c1,1.42

# Tested on: Human papillomavirus type 1a E7 protein (residues 1-88)
# Experiment: HPV1a E7 small-molecule binders, primary screen, biochemical, small-molecule microarray, residues 1-88, 635 nm (AID 1129)
# Settings: small-molecule microarray binding, fluorescence 635 nm; higher = more signal
row,SMILES,composite z-score
1,CC(C)=CCN[C@H](CO)c1ccccc1,-0.341
2,CCCC#C[Si](O[C@H](CC)c1cn(Cc2cccc(Cl)c2)nn1)(C(C)C)C(C)C,0.87
3,C=CCOC(=O)[C@H]1[C@@H]2C(=O)O[C@@H](c3ccccc3)[C@@H](c3ccccc3)N2[C@@H](c2ccc(OCCOC(=O)[C@H]3C[C@H]4C(=O)N[C@@H](CCCCNC(C)=O)C(=O)N4[C@H]3c3cccc(OCCO)c3)cc2)[C@]12C(=O)Nc1ccccc12,1.18
4,C=C(COC)/C(=C/C[C@@H](OC(=O)c1ccncc1)c1ccc(CO)o1)c1cc(C(=O)OC)ccc1OC,1.24
5,CC(C)C(=C=CC[C@@H](O)c1ccc(OCCO)cc1)C[C@@H](O)COCc1ccccc1,0.948
6,CCCCCCc1nc(-c2cc(C)c(OC)c(C)c2)cc2c1[Si](C(C)C)(C(C)C)OC2,0.103
7,COc1cc2c(cc1O)C(C1CC1)N(Cc1sc3ccccc3c1Cl)CC2 (stereo not drawn),0.87
8,COCCOC(=O)N1C(=O)[C@@]2(c3cc(C#CCC(C(=O)OC)C(=O)OC)ccc31)[C@H](C(=O)N1CCN(c3ncccn3)CC1)[C@H]1C(=O)O[C@H](c3ccccc3)[C@H](c3ccccc3)N1[C@@H]2c1ccccc1OCCO,1.2
9,C[C@H]1NC(=O)[C@@]23C(=O)N[C@@H](Cc4ccccc4)C2[C@H](C)[C@@]2(C)O[C@H]2C3/C=C/C/C=C\CNC(=O)[C@@H]2CCCN2C1=O (stereo partly drawn),0.303
10,CCOC(=O)C[C@H]1[C@H](OC(=O)c2ccc(C(=O)c3ccccc3)cc2)[C@@H](NC(=O)c2ccc3ccccc3n2)c2cc(OCCCO)ccc2N1C(=O)c1ccccc1,0.924
11,CCCC[C@@H]1C[C@H]1[C@@H](NC(=O)c1cccs1)c1ccc(-c2ccccc2)cc1,0.852
12,COC(=O)[C@@]1(Cc2ccc(OC)cc2)[C@H]2c3cc(C(=O)N4CCCC4)n(Cc4ccc(O)c(OC)c4)c3C[C@H]2CN1C(=O)c1ccccc1,0.926
13,[N-]=[N+]=NCc1ccccc1C[C@]1(C(N)=O)COC(c2ccc(OCCCO)cc2)=N1,0.3
14,C=C(COC)C(=O)CC[C@@H](OC(C)=O)c1ccc(CO)o1,-0.724
15,O=C1c2ccccc2[C@](Cc2ccccc2I)(C(=O)NCCN2CCOCC2)[C@H](c2ccc(CO)cc2)N1Cc1ccccc1Cl,1.16
